ELG1 repair inh = qHTS screen for small molecules that inhibit ELG1-dependent DNA repair in human embryonic kidney (HEK293T) cells expressing luciferase-tagged ELG1 | Potency, µM (top dose mostly 46.1 µM), without a hit: top-dose activity change, negative = inhibition, actives largely listed as inhibitors | HEK293T ELG1-luciferase reporter, luminescence, 16 h; DNA damage induced by 5-fluorouridine | 330,000 compounds, 2.3% hits; also: potency is read from the fitted curve at half-maximal effect; % is scaled to controls: 0 for no effect and ±100 for the full control effect; nearly all actives have a fitted effect of over 55% in size
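In this reporter screen, reduction of luminescence relative to DMSO vehicle indicated activity. Compounds and 5-fluorouridine were added together to 2,000 cells per well, incubated for 16 hr at 37 °C, then developed with ONE-Glo.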
Nrf2 activator = qHTS of Nrf2 Activators; AREc32 ARE-luciferase reporter (MCF7-derived line), luminescence, 24 h; Potency, µM (titrated, usually from 46.1 µM), inactives show top-dose activation, usual class: activators; 410,000 compounds, 0.31% hits; AID 624171, 2012; also: potency is read from the fitted curve at half-maximal effect; % of control where 0% means no effect; nearly all actives have a fitted effect of over 65% in size
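Steps: seed AREc32_Fluc cells (1000/well, 5% FBS OPTI-MEM); incubate overnight at 37 deg C; add 23 nL compound; incubate 24 hr; add Steady-Glo; hold 30 min RT; read luminescence.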
BRCA1 expr act = qHTS Assay to Identify Small Molecule Activators of BRCA1 Expression | MCF7-BRCA1-FFLuc reporter, luminescence, 48 h; response scale: scaled: vehicle 0%, 10 µM genistein 100% | Potency, µM (top dose mostly 46.1 µM), without a hit: top-dose activation, actives largely listed as activators | 380,000 compounds, 1.1% hits | AID 624202, 2012; also: potency is read from the fitted curve at half-maximal effect; nearly all actives have a fitted effect of over 80% in size
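MCF7-BRCA1-FFLuc cells, 2000/well in phenol-red-free MEM, attached 2 h then treated 48 h at 37 C. Luciferase luminescence read 15 min after reagent; normalized to genistein maximum activation (10microM) and DMSO, concentration-response fitted.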
IL-2 act = qHTS of IL-2 Activators; 360,000 compounds, 0.065% hits; IL-2 activation reporter assay, cell-based qHTS; stimulated with anti-CD3/CD4/CD28 beads; in transgenic mouse T cells; activation, % (series mostly up to about 46 µM); in the data active = activation above about 50%; inconclusive = mostly about 30% to 49%; also: 0% is about no effect
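Unstimulated transgenic mouse T cells preincubated 60 min with compound, then stimulated with anti-CD3/anti-CD4-coated beads plus anti-CD28 for 18 h at 37 degrees C. IL-2 response read as EGFP and DsRed fluorescence by plate cytometry.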
An asterisk follows results filed as active; [ ] = dose if it differs, or a comment. Hits are enriched below; roughly 3.1% of the tested compounds scored in any of these assays. Unless noted, calls follow the shape of the dose curve; as a rule, active = well fitted curve in the direction sought with a large enough effect; inconclusive = small, poorly fitted or top-dose-only effect, or another doubt; inactive = no such curve, though single readings can be large; an effect the other way counts as inactive or inconclusive.

For Cc1cccc(N2CCN(C(=O)CCCn3c(=O)c4cccn4c4cccnc43)CC2)c1C the results were ELG1 repair inh 16µM*, Nrf2 activator 0%, BRCA1 expr act 0% and IL-2 act -4.
`CCOC(=O)Cc1csc(NC(=O)CC)n1` gave ELG1 repair inh 11%, Nrf2 activator -1%, BRCA1 expr act 12% and IL-2 act -1.
Screening CCc1nnc(NC(=O)CSc2nccn2-c2cccc(C)c2C)s1 returned ELG1 repair inh 9.2µM*, Nrf2 activator 3%, BRCA1 expr act -51% and IL-2 act -2.
`Cc1cc(C)c(C(=O)c2ccccc2C(=O)O)c(C)c1` gave Nrf2 activator 1%, BRCA1 expr act 21% and IL-2 act 0.
O=C(NCCC1=CCCCC1)c1coc(=O)c(Br)c1 was read as ELG1 repair inh -4%, Nrf2 activator 13µM*, BRCA1 expr act -43% and IL-2 act -5.
Screening Cc1nn2c(NCCN3CCOCC3)c3c(nc2c1-c1ccccc1)CCCC3 returned ELG1 repair inh 16µM*, Nrf2 activator 3%, BRCA1 expr act -30% and IL-2 act 0.
For Cc1ccc(C(=O)c2oc3ccccc3c2NC(=O)c2cc(-c3ccc(Cl)cc3)on2)cc1 the results were Nrf2 activator -1% and BRCA1 expr act 5%.
Screening O=c1[nH]c(COc2ccc(Br)cc2Cl)nc2ccccc12 returned ELG1 repair inh inconclusive, Nrf2 activator 0%, BRCA1 expr act 4µM* and IL-2 act -4.
Screening O=C(Cc1nc2ccccc2[nH]c1=O)c1ccccc1 returned ELG1 repair inh inconclusive, Nrf2 activator inconclusive, BRCA1 expr act 5.6µM* and IL-2 act inconclusive.
For COC(=O)c1ccc(NC(=O)Cn2nnc3ccccc32)cc1 the results were ELG1 repair inh inconclusive, Nrf2 activator 3%, BRCA1 expr act 10µM* and IL-2 act -4.
For COC(=O)c1ccc(COc2ccccc2/C=C/C(=O)c2ccc(OCC(=O)O)cc2)cc1 the results were ELG1 repair inh -12%, Nrf2 activator 18µM*, BRCA1 expr act -57% and IL-2 act 0.
Screening COc1ccc(Br)cc1CN(C)C(C)C(=O)Nc1cccc(C(C)=O)c1 (stereo unspecified) returned ELG1 repair inh 26µM*, Nrf2 activator 0%, BRCA1 expr act -14% and IL-2 act -6.
Cc1ccc(C(=O)N/N=C\c2ccccc2[N+](=O)[O-])cn1 was read as ELG1 repair inh inconclusive, Nrf2 activator inconclusive, BRCA1 expr act 4.5µM* and IL-2 act -1.
Cc1cccc(-c2c3c(=O)n(C)c(=O)n(C)c3cn2-c2cc(N)c(Cl)cc2Cl)c1 was read as Nrf2 activator 0%.
`Cc1ccc(NC(=O)Cn2c(=O)cc(-c3ccccc3)c3c(C)nn(C)c32)c(Cl)c1` gave Nrf2 activator 0%.
For Cc1cc(C(=O)COc2cccc([N+](=O)[O-])c2)c(C)n1C1CC1 the results were ELG1 repair inh inconclusive, Nrf2 activator 5%, BRCA1 expr act 7.1µM* and IL-2 act 0.
`O=C(CN1C(=O)C2(SCC(=O)N2c2cccc(Cl)c2)c2ccccc21)NCCc1ccccc1` (stereo unspecified) gave Nrf2 activator 6% and BRCA1 expr act -22%.
Fc1ccc(CSc2nnc3ccccn23)c(Cl)c1 was read as ELG1 repair inh inconclusive, Nrf2 activator 3%, BRCA1 expr act 10µM* and IL-2 act -1.
For CCc1nc2ccc(C(=O)Nc3cccc(NS(C)(=O)=O)c3)cn2c1N(C)C(=O)c1cccc(OC)c1 the results were Nrf2 activator 0%[9.22 µM], BRCA1 expr act 9% and IL-2 act 0.
Screening COCCN1C(=O)c2[nH]nc(-c3ccccc3O)c2C1c1ccc(Cl)c(Cl)c1 (stereo unspecified) returned Nrf2 activator 0%.
`O=C(c1ccc2c(=O)n(CCc3ccccc3)c(=O)[nH]c2c1)N1CCN(c2ccc(Cl)cc2)CC1` gave Nrf2 activator 1% and BRCA1 expr act -37%.
For CCOC(=O)N1CCC(N2Cc3cccc(C(=O)NCc4ccc5c(c4)OCO5)c3C2=O)CC1 the results were ELG1 repair inh 23µM*, Nrf2 activator 0%, BRCA1 expr act -14% and IL-2 act -1.
Screening Cc1cc(C)cc(N2CCn3c2nc2c3c(=O)n(Cc3c(F)cccc3Cl)c(=O)n2C)c1 returned Nrf2 activator 1%.
For COc1ccc(Nc2nc(N3CCCC3)c3ccccc3n2)cc1 the results were ELG1 repair inh 9.2µM*, Nrf2 activator -2%, BRCA1 expr act -70% and IL-2 act -7.
For COc1ccc(OCc2csc(N)n2)cc1 the results were ELG1 repair inh inconclusive, Nrf2 activator 0%, BRCA1 expr act 10µM* and IL-2 act 5.
Screening CC(C)CNS(=O)(=O)c1ccc(CCC(=O)N2CCN(c3ccc(F)cc3)CC2)cc1 returned ELG1 repair inh 12µM*, Nrf2 activator 0%, BRCA1 expr act -20% and IL-2 act -1.
For Cc1ccc(C(=O)c2coc3c2C(=O)C(=O)c2ccccc2-3)cc1 the results were ELG1 repair inh inconclusive, Nrf2 activator 5%, BRCA1 expr act 18µM* and IL-2 act 0.
For O=C(Nc1cc(-c2nc3ncccc3o2)ccc1Cl)c1cccs1 the results were ELG1 repair inh -6%, Nrf2 activator 6.3µM*, BRCA1 expr act -57% and IL-2 act -1.
`Cc1ccc(CONC(=O)c2cccc(C)c2)cc1` gave ELG1 repair inh inconclusive, Nrf2 activator 6%, BRCA1 expr act 8.9µM* and IL-2 act 1.
`CCNC(=O)C1(C)CCCN(C(=O)c2ccc3c(c2)C(C)(C)CCC3(C)C)C1` (stereo unspecified) gave Nrf2 activator 0%[9.22 µM], BRCA1 expr act 0% and IL-2 act -1.
Screening Cc1ccc(-n2c(-c3ccccc3)c[n+]3c2CCC3)cc1 returned ELG1 repair inh 1.6µM*, Nrf2 activator 0%, BRCA1 expr act -45% and IL-2 act -3.
`NS(=O)(=O)c1cccc(NC(=O)c2cc3ccccc3o2)c1` gave ELG1 repair inh inconclusive, Nrf2 activator 0%, BRCA1 expr act inconclusive and IL-2 act -1.
`Cc1ccc(CNC(=O)CSc2ccsc2[N+](=O)[O-])cc1` gave ELG1 repair inh inconclusive, Nrf2 activator 13%, BRCA1 expr act inconclusive and IL-2 act 0.
Screening O=C(CSc1ncnc2ccccc12)Nc1cc(S(=O)(=O)N2CCCCC2)ccc1Cl returned ELG1 repair inh 21µM*, Nrf2 activator 1%, BRCA1 expr act -83% and IL-2 act -5.

Screening data: PubChem, National Center for Advancing Translational Sciences (NCATS)
